# The list is not random: actives were taken first. Their share in the collection is about 31%.
# PLAP activator = activators of human placental alkaline phosphatase. purified PLAP enzyme, luminescent substrate read-out; stronger effect = higher value. 1.2% of 96,000 active. activation fold at 20 µM; in the data active means activation fold above about 2
# Target sequence (P05187 whole entry, looked up): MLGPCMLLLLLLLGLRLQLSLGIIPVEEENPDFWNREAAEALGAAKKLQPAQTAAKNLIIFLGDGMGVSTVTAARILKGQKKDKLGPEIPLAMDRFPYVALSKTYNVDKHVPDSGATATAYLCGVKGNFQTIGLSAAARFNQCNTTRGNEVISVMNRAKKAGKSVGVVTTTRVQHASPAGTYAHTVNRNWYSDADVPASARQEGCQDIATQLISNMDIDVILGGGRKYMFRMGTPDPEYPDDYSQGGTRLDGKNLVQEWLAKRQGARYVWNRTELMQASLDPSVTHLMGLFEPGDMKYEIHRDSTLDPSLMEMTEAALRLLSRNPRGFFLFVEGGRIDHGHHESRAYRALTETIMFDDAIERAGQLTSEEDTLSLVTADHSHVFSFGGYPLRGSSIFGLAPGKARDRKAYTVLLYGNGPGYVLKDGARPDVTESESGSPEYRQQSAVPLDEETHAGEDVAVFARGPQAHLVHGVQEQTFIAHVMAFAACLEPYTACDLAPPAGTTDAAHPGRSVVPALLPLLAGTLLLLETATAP
# CYP2C9 inhib = blocks human cytochrome P450 2C9 | 20% of 96,000 active | CYP2C9 Supersomes, luciferin-H conversion, luminescence | inhibition, % at 5 µM | P11712;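 active means blocking of liver enzyme CYP2C9 beyond about 50% at 5 µM, limit read from the data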
# CYP2C9 activ = activators of human CYP2C9; AID 1024; P11712; activation factor at 5 µM; 1.4% of 96,000 active; recombinant CYP2C9, luciferin-H conversion, luminescence; stronger effect = higher value; factor 1 = untreated enzyme, 0 = blocked;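 active means activation factor of 2 or more for CYP2C9 at a 5 µM dose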
# CYP2C19 act = increases human CYP2C19 enzyme activity; P33261; recombinant CYP2C19, luciferin-H EGE luminescence; stronger effect = higher value; 0 = fully inhibited enzyme, 1 = untreated enzyme; AID 1025; activation factor at 5 µM; 96,000 tested, under 10 active;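 active means activation factor of at least 2 at 5 µM in the primary screen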
# CYP2C19 inh = blocks human cytochrome P450 2C19 | AID 778 | inhibition, % at 5 µM | P33261 | 21% of 96,000 active | CYP2C19 Supersomes, luciferin-H EGE luminescence, 30 min;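 active means CYP2C19 inhibition above a set limit at 5 µM in the primary screen, cut at about 50% in these data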
# A number is an active result; i = inactive.
SMILES,PLAP activator,CYP2C9 inhib,CYP2C9 activ,CYP2C19 act,CYP2C19 inh
Cn1c(SCC(=O)c2ccc3c(c2)Cc2ccccc2-3)nnc1-c1ccccc1,i,i,i,i,i
COc1cccc(C2CC(c3ccc(Cl)cc3)n3nc(N)nc3N2)c1 (stereo not drawn),i,i,i,i,78.0
Cc1ccc(CNC(=O)c2cn(C3CCCC3)c(=O)c3c2c2ccccc2n3C)o1,i,i,i,i,i
CCOc1cc2[nH]c(=O)n(CCC(=O)NCCc3ccccc3)c(=O)c2cc1OCC,i,i,i,i,i
COc1ccc(C2CC(=O)NC3=C2C(=O)CCC3)cc1Cl (stereo not drawn),i,i,i,i,i
CC(C(=O)NCc1ccccn1)N1C(=O)c2ccccc2C1=O (stereo not drawn),i,i,i,i,i
COc1ccc(CC(=O)Nc2c3c(nn2-c2cccc(C)c2C)CS(=O)C3)cc1 (stereo not drawn),i,i,i,i,94
Cc1ccc(Br)cc1S(=O)(=O)N1CCN(c2ccccc2)CC1,i,i,i,i,64
Cc1cc(=O)[nH]c(SCC(=O)Nc2ccc(Cl)cn2)n1,i,i,i,i,i
O=C(CC(Sc1ccccc1)c1cccs1)c1ccco1 (stereo not drawn),i,94.9,i,i,99.7
Cc1ccc(S(=O)(=O)c2ccc(Cl)cc2)cc1S(=O)(=O)N1CCOCC1,i,69,i,i,79
COc1ccc(-c2onc3ccc(Cl)cc23)cc1,i,i,i,i,i
CCOc1ccc2nc(NC(=O)C(CCSC)NS(=O)(=O)c3cccs3)sc2c1 (stereo not drawn),2.4,i,i,i,i
CCOC(=O)N1CCC(NC(=O)C2CCCN(S(=O)(=O)c3cccnc3)C2)CC1 (stereo not drawn),i,i,i,i,i
COc1ccc(S(=O)(=O)N2CCN(c3c(C)cccc3C)CC2)cc1OC,i,94,i,i,99
Cc1ccc(-n2ncc(C#N)c2/N=C/N2CCOCC2)cc1,i,64.9,i,i,85.3
Cc1cccc(NC(=O)C2CCCN(S(=O)(=O)c3cccc4nsnc34)C2)n1 (stereo not drawn),i,i,i,i,i
CCCn1nc(-c2nnc(-c3ccc(C)c(C)c3)o2)c2ccccc2c1=O,i,i,i,i,i
N#CC1=C(N)OC2=C(C(=O)CCC2)C1c1ccsc1 (stereo not drawn),i,i,i,i,57
N#C/C(=C\c1cccs1)Sc1nc2ccccc2s1,i,i,i,i,96
C/C(=N\OC(=O)c1ccccc1F)c1nccs1,i,i,i,i,i
COC(=O)COc1ccc(S(=O)(=O)NCCC2=CCCCC2)cc1C,i,i,i,i,98.7
CCOc1ccc(C2CC(=O)c3c([nH]c(C(=O)OC)c3C)C2)cc1OC (stereo not drawn),i,51.7,i,i,i
CN=C1SC(CC(=O)Nc2ccccc2F)C(=O)N1C (stereo not drawn),i,i,i,i,i
Cc1nc2ccccn2c1/C(O)=C1\C(=O)C(=O)N(CCN2CCOCC2)C1c1cccs1 (stereo not drawn),i,i,i,i,i
SMILES,PLAP activator,CYP2C9 inhib,CYP2C9 activ,CYP2C19 act,CYP2C19 inh
CCCCc1nc(SCC(=O)Nc2cc(C)on2)n[nH]1,2.3,60.7,i,i,53.4
COc1ccc(NC(=O)CN(c2ccccc2)S(=O)(=O)N(C)C)cc1OC,i,i,i,i,i
Cc1cccc(NS(=O)(=O)c2cc(C(=O)N3CCN(C)CC3)ccc2C)c1,i,i,i,i,i
O=C(CSc1nc2ccccc2s1)Nn1cnnc1,i,96.4,i,i,75.5
COc1ccc(CC(=O)Nc2ccc(OC)c(NC(=O)c3ccco3)c2)cc1,i,i,i,i,i
CCCN(CCC)c1nc(NC2CCN(C(=O)OCC)CC2)nc(OC)n1,i,i,i,i,i
Cc1ccc(C(=O)CC(=O)c2cc(Cl)ccc2O)cc1,i,i,i,i,i
CN(Cc1cccc(F)c1)C(=O)c1ccc(S(=O)(=O)C(F)F)cc1,i,i,i,i,59.3
COc1ccc(OC)c(NC(=O)C2CCCN(S(=O)(=O)c3cccc4cccnc34)C2)c1 (stereo not drawn),i,i,i,i,69
Cc1ccc(NC(=O)C(=O)NNC(=O)c2ccccc2C)cc1Cl,i,i,i,i,i
CSC1=NC(NCCCO)c2c(sc3c2CC(C)(C)OC3)N1 (stereo not drawn),i,i,i,i,i
Cc1cccc(N2CCN(C(=O)c3ccc(Cl)c(S(=O)(=O)NCc4ccco4)c3)CC2)c1C,i,75.9,i,i,i
CCc1ccc(NC(=O)CNC(=O)c2cn(-c3ccccc3OC)c(=O)c3ccccc23)cc1,2.2,98.7,i,i,97.9
COc1cccc(-c2nc3ccccc3c(=O)o2)c1,i,i,i,i,i
Cc1cccc(OCCCc2c(C)n[nH]c2C)c1,i,56.6,i,i,92.5
OCCNc1cc(-n2nc(-c3ccccc3)cc2-c2ccccc2)ncn1,i,i,i,i,i
COc1ccc(C2C(C#N)=C(N)N(Nc3ccccc3)C3=C2C(=O)CC(C)(C)C3)cc1C (stereo not drawn),i,i,i,i,i
Cc1ccccc1NS(=O)(=O)c1ccc2[nH]cc(C(=O)N(C)Cc3ccco3)c(=O)c2c1,i,i,i,i,i
COc1ccc(N2C(=O)C3CCCN3C2c2ccc(C)cc2)cc1Cl (stereo not drawn),i,i,i,i,i
CCCCNC(=O)c1onc(CSc2ccccc2)c1C(=O)O,i,57,i,i,i
COc1ccccc1NS(=O)(=O)c1cc(C)ccc1C,i,i,i,i,80
O=C(CSc1nccn1-c1ccc(Cl)cc1)NCc1ccc2c(c1)OCO2,i,98,i,i,100
Cn1c(SCC(=O)Nc2sc3c(c2C#N)CCC3)nnc1C1COc2ccccc2O1 (stereo not drawn),i,67.0,i,i,i
C=CCOc1ccc(/C(CC)=N/O)cc1OC,i,i,i,i,i
CCC(c1nnnn1C(C)(C)C)N(CCOC)Cc1cc2cccc(C)c2n2nnnc12 (stereo not drawn),i,i,i,i,i
SMILES,PLAP activator,CYP2C9 inhib,CYP2C9 activ,CYP2C19 act,CYP2C19 inh
CCC(C)NC(=O)CSc1ccc(NC(C)=O)cc1 (stereo not drawn),i,i,i,i,i
COc1ccc(NC(=O)CC2C(=O)N(c3ccc(Cl)cc3)C(=S)N2CCc2ccncc2)cc1 (stereo not drawn),i,96.7,i,i,87.7
COc1ccccc1NS(=O)(=O)c1ccc(Cl)cc1,i,i,i,i,99
COc1ccc(-c2cc(-c3cc(OC)ccc3O)[nH]n2)cc1,2.3,i,i,i,i
CCCC(CCC)C(=O)Nc1c[nH]c(=O)[nH]c1=O,i,i,i,i,i
Cc1cc(Nc2cc(C)on2)n2ncnc2n1,i,i,i,i,i
CC(C)N(Cc1nc(-c2ccccc2)no1)C(=O)CSc1ccccc1,i,79,i,i,92
COC(=O)c1cc(NC(=O)CC2SC(=Nc3ccccc3)N(CCc3c[nH]c4ccccc34)C2=O)cc(C(=O)OC)c1 (stereo not drawn),i,80.6,i,i,i
CCCCOC(=O)CSc1nnc(N)s1,i,i,i,i,51.7
